Assay outcomes deposited in PubChem by National Center for Advancing Translational Sciences (NCATS).
Pf growth 96h: Primary qHTS for delayed death inhibitors of the malarial parasite plastid, 96 hour incubation. P. falciparum luciferase reporter growth, 96 h. Potency, µM (series often up to 28.7 µM), for the others: at the highest dose activity change, negative = inhibition, actives largely listed as inhibitors. hit rate 6.9% among 320,000. AID 504834, 2011; note: potency is the fitted concentration of half-maximal effect; % is set by controls: 0 for no effect and ±100 for the full control effect
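Erythrocytes infected with luciferase-expressing P. falciparum were dispensed at 2% hematocrit and 0.05% parasitemia (final), then incubated with compounds 96 hours at 37 C in 5% CO2. Luminescence after detection reagent addition reported growth.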
MARV entry inh: qHTS for inhibitors of binding or entry into cells for Marburg Virus. Marburg virus pseudotyped entry inhibition, cell reporter. Potency, µM (doses to about 37.8 µM), without a hit: top-dose activity change, negative = inhibition, most hits filed as inhibitors. hit rate 1.8% among 300,000. AID 540276, 2011; calls by dose curve; tested in HEK293 cells; note: potency is the fitted concentration of half-maximal effect; % is set by controls: 0 for no effect and ±100 for the full control effect
Pf growth 48h: Primary qHTS for delayed death inhibitors of the malarial parasite plastid, 48 hour incubation. AID 504832, 2011. P. falciparum luciferase growth in erythrocytes, 48 h. Potency, µM (top dose mostly 28.7 µM), for inactives: top-dose activity change, negative = inhibition, hits mostly inhibitors. hit rate 5.9% among 310,000; note: potency is the fitted concentration of half-maximal effect; % is set by controls: 0 for no effect and ±100 for the full control effect
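Luciferase-expressing parasites in RBCs, 2% Hct / 0.1% parasitemia final; RPMI 1640 + 0.5% Albumax; 37 C, 5% CO2, one generation; luminescence read-out, lower signal = inhibition.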
Shiga toxin inh: A qHTS for Small Molecule Inhibitors of Shiga Toxin | hit rate 9.2% among 290,000 | AID 2315, 2010 | inhibition, % at 38.7 µM | Vero cells, Shiga toxin protein synthesis inhibition reporter; in the data active = inhibition mostly above about 28%, no sharp cut-off; inactive = mostly below about 43%; note: 0% is about no effect
Cycloheximide cs: Cycloheximide Counterscreen for Small Molecule Inhibitors of Shiga Toxin. cell reporter, cycloheximide protein synthesis inhibition counterscreen. max response, %. hit rate 12% among 300,000. AID 2314, 2010; in the data active = max response mostly above about 13%, no sharp cut-off; inactive = mostly below about 14%; note: read at 38.3 µM for the half of the compounds with a filed dose; 0% is about no effect
LASV entry inh: qHTS for Inhibitors of binding or entry into cells for Lassa Virus; Lassa virus pseudotype entry inhibition, cell reporter; Potency, µM (series often up to 37.9 µM), for inactives: at the highest dose activity change, negative = inhibition, most hits filed as inhibitors; hit rate 1.2% among 300,000; AID 540256, 2011; calls by dose curve; tested in HEK293 cells; note: potency is the fitted concentration of half-maximal effect; % is set by controls: 0 for no effect and ±100 for the full control effect; nearly all actives have a fitted effect of over 50% in size
An asterisk follows results filed as active; i = inactive; ? = inconclusive; . = no result shown; [ ] = another dose, or the depositor's remark. In the library only some 19% were active in any assay of this set; here they are far more common. Unless noted, calls come from the whole dose curve; as a rule, active = well fitted inhibition curve with a large enough effect; inconclusive = small, poorly fitted or top-dose-only effect, or another doubt; inactive = no such curve, though single readings can be large or run the other way.

SMILES	Pf growth 96h	MARV entry inh	Pf growth 48h	Shiga toxin inh	Cycloheximide cs	LASV entry inh
O=C(COn1nnc2ccccc21)NCC1CCCCC1	0.0%	-12.1%[46.1 µM]	97.2%	89.3	28.4*	?
Cc1ccc(Nc2nc(-c3cccnc3)cs2)cc1Cl	-11.2%	?	12.6%	78.5	44.3*	3.3%[46.1 µM]
O=[N+]([O-])c1ccccc1SNc1ccc(Br)cn1	?	0.0%[46.1 µM]	?	-12.7	2.4	-1.5%[46.1 µM]
COC(=O)c1ccc([C@H]2Nc3ccc(S(=O)(=O)Nc4cccc(C)c4)cc3[C@H]3C=CC[C@H]32)cc1	.	-3.0%[46.1 µM]	.	.	.	?
C/C(=N\NC(=O)Cc1ccccc1)c1cccs1	68.5%	-0.3%	30.9%	-1.2	9.2	-1.3%
CN(C)CC(O)COC(c1ccccc1)c1ccccc1 (stereo not given)	-3.6%	?	-10.4%	-1.9	8.5	2.1%
O=C(NC(=S)NNC(=O)c1ccc(Cl)cc1Cl)c1cccnc1	?	?	0.4%	32.3	-3.0	15.4%
COc1ccccc1C1=NOC(CN2C(=O)c3ccccc3S2(=O)=O)C1 (stereo not given)	11.2%	?	38.8%	146.2*	52.6*	?
CC(=O)c1nn(-c2cccc(Br)c2)cc1C(=O)c1ccc(Br)cc1	?	?	2.8%	9.5	1.7	?
C/C(=N\NC(=O)c1ccccc1O)c1cccs1	108.0%	?	i	55.6*	32.3*	?
Cc1ccc(N2C(=O)CC(N(O)C3CC(=O)N(c4ccc(C)cc4)C3=O)C2=O)cc1 (stereo not given)	26.0%	?	9.2%	35.9	0.3	0.2%
O=C(c1cc(COc2ccc(F)cc2F)on1)N1CC2C[C@@H]3CC1C[C@H](C2)C3	?	?	?	115.2*	43.2*	15.6%[46.1 µM]
Cc1cc(Cl)c(OCCOCCN2CCCC(C)C2)c(Br)c1 (stereo not given)	22.0%	?	?	29.4	-2.3	12.6µM*
COc1ccc(/C(N)=N/OC(=O)CCCc2ccccc2)cc1OC	20.6%	?	1.3%	21.5	26.7*	-19.0%
O=C(NC1CCCCCC1)c1c(O)nc2sccn2c1=O	4.65µM*	25.1%	6.57µM*	.	.	15.2%
CC1=CC(C)(C)N(C(=O)CSc2nncn2C)c2ccccc21	-5.7%	16.4%	?	-5.5	-5.1	1.1%
Cc1ccc(CN=C2Nc3ccccc3CS2)cc1	326.1%	?	206.3%	82.2*	34.5*	?
CC(C)(C)c1ccc(/C=C2\Oc3cc(OC(=O)N4CCOCC4)ccc3C2=O)cc1	0.0%	?	20.0%	5.8	-1.2	8.91µM*
COC(=O)[C@]1(Cc2ccccc2)N[C@H](c2ccc(-c3ccc(Cl)c(Cl)c3)cc2)[C@@H]2C(=O)N(C)C(=O)[C@@H]21	9.28µM*	.	5.86µM*	.	.	.
Cc1nc2ccn(Cc3ccccc3)c(=O)c2cc1C(=O)N1CCN(c2ccccc2F)CC1	.	.	.	.	.	-1.2%[46.1 µM]
CCC(C)(C)NC(=O)C(c1ccc(OC)cc1)N(C(=O)CCC(=O)Nc1cc(C)on1)c1cccc(OC)c1 (stereo not given)	-27.1%	?	?	-6.0	1.2	?
Cc1cccc(NC(=O)Nc2ccc(Oc3c(F)c(F)c(F)c(F)c3F)cc2)c1	7.38µM*	18.1%	?	4.2	1.0	11.6%
CN1CCN(/N=C/c2ccc(N(C)c3ccccc3)cc2)CC1	25.8%	?	-0.2%	59.2*	33.9*	1.1%
S=C(NCc1ccco1)Nc1cccc(Cl)c1Cl	13.8%	?	10.4%	48.0	8.8	-12.8%[46.1 µM]
CC(=O)Nc1ccc(-n2c(C)ccc2-c2ccccc2)cc1	?	?	3.6%[0.00184 µM]	-4.6	-4.3	-19.3%[46.1 µM]
SMILES	Pf growth 96h	MARV entry inh	Pf growth 48h	Shiga toxin inh	Cycloheximide cs	LASV entry inh
CC(O)c1cccc(N=Cc2ccc3ccccc3c2O)c1 (stereo not given)	1.5%	.	40.6%	-5.0	-1.0	.
Cc1ccc2nsnc2c1S(=O)(=O)NCc1ccc2c(c1)OCO2	?	24.8%	13.1%	-1.1	-2.1	-8.7%
COC(=O)c1ccc(COc2ccc(C)cc2[N+](=O)[O-])o1	78.3%	?	69.0%	76.7*	47.8*	19.2%
Cc1ccc(S(=O)(=O)NCCSc2nnnn2-c2cc(C)ccc2C)cc1	3.6%	?	-26.3%	8.6	-4.4	8.91µM*
Cc1ccc(-c2noc(C3CCCCC3)n2)cc1	73.4%	0.2%	113.3%	50.0*	26.5	?
O=C(/C=C/c1ccc(OC(F)F)cc1)Nc1cccc(S(=O)(=O)N2CCOCC2)c1	?	?	-13.3%	41.3*	24.5*	?
COc1ccccc1-n1cnnc1SCC(=O)N1CCN(C(=O)c2ccco2)CC1	3.7%	.	-14.7%	-7.0	0.6	.
Cc1cc2cc(CCNC(=O)c3cccs3)c(=O)[nH]c2cc1C	-15.4%	-5.6%	70.0%	54.1*	31.1*	?
CCn1ncc(CN2CCCC(C(=O)c3cccc(OC(C)C)c3)C2)c1C (stereo not given)	-13.5%	.	?	1.7	0.2	.
COc1ccc(/C=N/NC(=O)CC(=O)NCCc2ccccc2)cc1OC	33.9%	?	21.4%	-22.0	-1.5	-3.0%
CN1CCN(/N=C/c2ccc(N(c3ccccc3)c3ccccc3)cc2)CC1	?	1.26µM*	?	-6.4	1.0	0.631µM*
CCC(C)(C)n1nnnc1C(c1cc2cc(C)cc(C)c2[nH]c1=O)N1CCN(Cc2ccc3c(c2)OCO3)CC1 (stereo not given)	0.522µM*	11.8%	.	2.3	-0.1	1.2%
COc1cc(/C=C(\C#N)C(=O)NC(C)C)ccc1OCc1ccc(C(=O)O)cc1	-22.5%	4.1%[46.1 µM]	-0.6%	10.3	6.3	-7.4%
O=C(Nc1ccc(N2CCCC2)c(Cl)c1)c1cccc(-c2cc3ccccc3oc2=O)c1	13.4%	?	0.0%	-11.4	0.6	1.8%
CCN(CC)c1ccc2cc(-c3nnc(-c4ccccc4)o3)c(=O)oc2c1	-28.6%	?	23.7%	70.3*	35.4*	8.2%
CCC(C(=O)NCc1ccco1)N(C(=O)CNS(=O)(=O)c1ccc(F)cc1)c1ccccc1F (stereo not given)	?	-17.1%[46.1 µM]	?	9.4	-0.2	-20.3%
O=c1cc(CO)[nH]cc1OCc1ccccc1	30.6%	21.1%[46.1 µM]	53.5%	20.6	-1.2	16.4%
CCN(C(=O)c1ccc2c(=O)n3c(nc2c1)CCCCC3)c1cc(C)ccc1C	.	10.2%[46.1 µM]	.	.	.	-3.6%[46.1 µM]
Cc1cc(N2C(=O)c3ccc(C(=O)Nc4ccc(O)cc4C(=O)O)cc3C2=O)no1	0.0%	-1.8%[46.1 µM]	-4.3%	-5.4	-2.0	3.2%[46.1 µM]
O=C(Nc1ccc(N2CCCC2)cc1)c1ccc(Br)o1	?	-24.9%	?	70.5*	58.5*	-4.3%
CCN(CC)CCCN=Cc1c(O)n(Cc2ccccc2)c(=O)c2ccccc12	.	?	?	-18.3	-4.5	?
O=C(O)CCC(=O)Nc1ccc(Br)cc1C(=O)c1ccccc1Cl	30.7%	2.6%[46.1 µM]	18.8%	9.9	-1.6	-1.0%[46.1 µM]
C/C(=N\NC(=O)CCC(=O)Nc1ccccc1)c1cccs1	?	27.5%	22.1%	-8.7	-0.5	11.3%
O=C(Cc1ccccc1)N/N=C/c1ccc2c(c1)OCO2	50.7%	0.4%[46.1 µM]	282.2%	72.0*	33.5*	?
O=C(COC(=O)Cn1cnc2ccccc21)Nc1cc2c(cc1Cl)C(=O)c1ccccc1C2=O	29.2%	.	29.8%	50.0*	36.7*	.
